Results reported in PubChem BioAssay AID651813 (National Center for Advancing Translational Sciences (NCATS), 2012).
The whole screen tested about 2,100 compounds, of which about 1,100 (52%) were called active. Not shown: some 27% with an inconclusive outcome. The call rests on the fitted dose curve; in most records, active means well fitted inhibition curve with a large enough effect; inconclusive means small, poorly fitted or top-dose-only effect; inactive means no such curve, though single readings can be large or run the other way. The set was probably picked from earlier hits. Some of the results follow.

The molecules below were run against DNA dC->dU-editing enzyme APOBEC-3G (Homo sapiens) (UniProt Q9HC16) (assay: qHTS for inhibitors of Vif-A3G interactions: Cherry picks counterscreen). Conditions: HeLa A3G-eYFP + Vif (tagged APOBEC3G with the HIV-1 protein that degrades it), eYFP fluorescence, 24 h.
Chain of DNA dC->dU-editing enzyme APOBEC-3G (Homo sapiens) (Q9HC16 whole entry, looked up): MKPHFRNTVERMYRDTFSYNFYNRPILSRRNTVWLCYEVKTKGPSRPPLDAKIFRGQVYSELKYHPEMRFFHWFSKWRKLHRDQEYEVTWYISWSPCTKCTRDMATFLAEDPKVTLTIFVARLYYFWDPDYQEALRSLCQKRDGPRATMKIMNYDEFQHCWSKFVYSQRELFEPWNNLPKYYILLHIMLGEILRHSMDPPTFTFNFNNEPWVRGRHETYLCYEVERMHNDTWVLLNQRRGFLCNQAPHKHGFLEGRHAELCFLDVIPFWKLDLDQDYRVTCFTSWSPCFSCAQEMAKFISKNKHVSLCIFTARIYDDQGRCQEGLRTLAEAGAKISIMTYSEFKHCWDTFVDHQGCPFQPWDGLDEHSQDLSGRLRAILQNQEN
Method in brief: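 HeLa cells stably expressing A3G-eYFP and Vif were treated for 24 h at 37 deg C with compounds at several concentrations; yellow fluorescence (Ex 488 nm, Em 500-530 nm) read by Acumen Explorer, MG132 as positive control.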
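Further: hits raise yellow fluorescence by blocking Vif-driven A3G-eYFP degradation; nearly all actives have a fitted effect of over 70% in size.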
Potency means the concentration at half of the fitted maximal effect.
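Wherever max response is given: max response given as percent of control signal.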

| SMILES | max response | Potency |
| --- | --- | --- |
| CC1=CN2C(=N)/C(=C/c3ccc([N+](=O)[O-])o3)C(=O)N=C2S1 |  | 17.7 µM (active) |
| CCCC(=O)NC(c1ccc(OC)cc1)c1ccc2cccnc2c1O (stereo not given) | -9.5% (inactive) |  |
| CC(C)COc1ccc(C(=O)N/C(=C/c2cccc([N+](=O)[O-])c2)C(=O)O)cc1 | 13.2% (inactive) |  |
| CCOc1cc(C(=O)NN=C2CCCC2)cc(OCC)c1OCC | -1.27% (inactive) |  |
| CCCC1=[N+](CC(=O)c2ccc(Br)cc2)CCn2cccc21 | -25.2% (inactive) |  |
| COc1ccc(C(=O)Nc2cc(C(C)=O)c(/C=C/N(C)C)oc2=O)cc1 |  | 9.94 µM (active) |
| CCCN1C=CC(=CC=C(C#N)C#N)C=C1 |  | 9.94 µM (active) |
| Nc1ccc(/C=C/c2cc(Cl)nc3ccccc23)cc1 |  | 20.6 µM (active) |
| O=C(Cn1ncc(Cl)c(Cl)c1=O)NC(=O)NC1CCCCC1 |  | 14 µM (active) |
| COc1cccc(C2=CC(c3ccccc3)n3nnnc3N2)c1 (stereo not given) |  | 8.86 µM (active) |
| C[C@H]1CN([C@@H](C)CO)C(=O)Cc2cc(NC(=O)CCC(F)(F)F)ccc2O[C@H]1CN(C)S(=O)(=O)c1ccc(F)cc1 |  | 7.9 µM (active) |
| CC1(C)Cc2ccccc2C2CC(O)C(=O)N21 (stereo not given) |  | 20.6 µM (active) |
| Cn1cccc1/C=C1\SC(=Nc2cccc(O)c2)NC1=O |  | 11.2 µM (active) |
| COc1cccc(OCc2nc3ncc(Br)cc3[nH]2)c1 |  | 3.14 µM (active) |
| Cc1cccc2cc3c(N)c(C(=O)Nc4ccc(N5CCOCC5)cc4)sc3nc12 |  | 14 µM (active) |
| O=c1c[n+]([O-])c2ccccc2n1OCc1c(F)cccc1F |  | 19.8 µM (active) |
| Cc1ccc2nc(SCC(=O)Nc3ccc4sc(C)nc4c3)c(C#N)cc2c1 |  | 18.4 µM (active) |
| Cc1ccc(N=Cc2c(O)n(-c3nccs3)c(=O)c3ccccc23)c(C)c1 | -1.11% (inactive) |  |
| COc1ccc(NC(=O)/C(C#N)=C\C=C\c2ccco2)cc1 |  | 14 µM (active) |
| CC12CC3CC(C)(C1)CC(C(=O)NC(=S)N1CCOCC1)(C3)C2 | -26.4% (inactive) |  |

| SMILES | max response | Potency |
| --- | --- | --- |
| O=C1NC(c2cccc(Cl)c2)Nc2ccccc21 (stereo not given) |  | 12.5 µM (active) |
| Cc1ccc2c(c1C)NC(=O)CC(c1ccccc1O)=N2 | -6.13% (inactive) |  |
| O=C(N/N=C/c1ccc([N+](=O)[O-])o1)c1cn2ccc3ccccc3c2n1 | 3.73% (inactive) |  |
| CC(CC(=O)Nc1ccc2c(c1)c(=O)n(C)n2-c1ccccc1)c1ccccc1 (stereo not given) |  | 3.96 µM (active) |
| CC(C)(C)c1ccc(OCC(=O)Nc2ccc3c4c(cccc24)C(=O)NC3=O)cc1 | 43.9% (inactive) |  |
| CN(/N=C/c1ccc(N(C)C)cc1)C1=NS(=O)(=O)c2ccccc21 |  | 5.59 µM (active) |
| O=C1CN(C(=O)c2cc(Br)c(Br)s2)c2ccccc2N1 |  | 12.5 µM (active) |
| CCOC(=O)c1cnc(-n2nc(C)cc2C)nc1NNc1nc(-c2ccccc2)cc(-c2ccccc2)n1 | 18.7% (inactive) |  |
| Cc1cccc2cc3c(N)c(C(=O)N4CCCc5ccccc54)sc3nc12 |  | 9.2 µM (active) |
| CCOC(=O)c1ccc(NC(=O)CSc2nc(-c3ccc(OC)cc3)cc(C(F)(F)F)c2C#N)cc1 |  | 23.1 µM (active) |
| Cc1ccc(-c2cn3nc(-c4ccccc4)c(-c4ccccc4)nc3n2)cc1 |  | 16.4 µM (active) |
| Cc1ccc(-c2nc(C=Nc3ccc(O)cc3)c(O)o2)cc1 | -18.6% (inactive) |  |
| O=C(/C=C/c1ccco1)NC(=S)Nc1cccc(-c2nc3ccccc3o2)c1 |  | 4.98 µM (active) |
| COc1cc(N2CCCC2)c(OC)cc1/C=C(/C#N)c1ccc(Br)cc1 |  | 1.64 µM (active) |
| COC(=O)c1c(-c2ccccc2Cl)noc1/C=C/N(C)C | 16.3% (inactive) |  |
| CC[n+]1ccccc1/C=C1\Sc2ccc(C)cc2N1C |  | 20.6 µM (active) |
| Cc1ccc2[nH]c(C(=O)NN=C3CCCCC3)c(-c3ccccc3)c2c1 | 4.2% (inactive) |  |
| Cc1sc(-c2cc3c([nH]c2=O)CC(c2ccccc2)CC3=O)nc1-c1ccc(Cl)cc1 (stereo not given) |  | 1.3 µM (active) |
| COc1ccc(C(=O)N/N=C/c2cc(Br)ccc2O)cc1OC | -1.25% (inactive) |  |
| COC(=O)c1cc(NC(=O)c2ccccc2)c(=O)oc1/C=C/Nc1ccc(Oc2ccccc2)cc1 | 11.8% (inactive) |  |

| SMILES | max response | Potency |
| --- | --- | --- |
| CCc1cccc2c(C(O)c3c[nH]c4ccccc34)c[nH]c12 (stereo not given) |  | 20.6 µM (active) |
| Cc1cc(C(F)(F)F)c(C#N)c(SCC(=O)Nc2nc3ccccc3s2)n1 |  | 18.4 µM (active) |
| CN(C)c1ccc(/C=C2\SC(=S)N(Nc3ncc(C(F)(F)F)cc3Cl)C2=O)cc1 |  | 5.17 µM (active) |
| CCn1c(=O)c2cc(C(=O)NCCCOC)sc2c2ccccc21 |  | 7.04 µM (active) |
| O=[N+]([O-])c1ccc(N2CCN(Cc3ccccc3)CC2)c2c1no[n+]2[O-] |  | 12.5 µM (active) |
| Cc1ccc(Nc2nc(Cl)c(C=O)s2)cc1Cl |  | 13 µM (active) |
| CC(=O)c1ccc(-c2ccc(C(=O)Nc3nc(-c4ccccn4)cs3)o2)cc1 |  | 12.5 µM (active) |
| Cc1ccc2c(/C=C/c3c[nH]c4ccccc34)ccnc2c1C |  | 5.8 µM (active) |
| Cc1ccc2nc(C)c(C(=O)NN=C3CCCCCC3)n2c1 | -10.3% (inactive) |  |
| O=[N+]([O-])c1ccc(C2=Nc3cc(Cl)ccc3OC2)cc1 | -16.9% (inactive) |  |
| COc1ccc(N=Cc2c(O)n(-c3cccc(C)n3)c(=O)c3ccccc23)c(OC)c1 |  | 6.51 µM (active) |
| CCN(CC)c1ccc(/C=C/C2=C3C=CC=CC3NC=C2)cc1 (stereo not given) |  | 20.6 µM (active) |
| CC1(C(=O)NCc2ccccc2)Cc2c(-c3cccc(C(N)=O)c3)ccnc2O1 (stereo not given) |  | 6.27 µM (active) |
| Cc1cc(/C=N/NC(=O)c2cc3ccccc3o2)c(C)n1C | -4.16% (inactive) |  |
| Cc1ccc(C)c2nc3sc(C(=O)N4CCOCC4)c(N)c3cc12 |  | 17.7 µM (active) |
| CCOc1ccccc1C(=O)Nc1ccsc1C(=O)OC |  | 2.5 µM (active) |
| ClCc1nc2ccccc2n1Cc1ccccc1 |  | 20.6 µM (active) |
| N=c1n(CC(=O)c2ccc([N+](=O)[O-])cc2)c2ccccc2n1Cc1ccccc1 |  | 20.6 µM (active) |
| CCS(=O)(=O)C1=NN2C(=N)/C(=C\c3ccc(SCc4ccco4)o3)C(=O)N=C2S1 | 2.81% (inactive) |  |
| COc1ccc(NC(=O)CSc2ccc3c4c(cccc24)C(=O)c2ccccc2-3)cc1 |  | 14.6 µM (active) |
